CRFR2-BP ag – CRF-BP/CRF-R2 complex agonism; HEK293 CRF-R2/CRF-BP, calcium dye fluorescence (FLIPR); percent of saturating CRF peptide response; activation, % at 13.2 µM; 350,000 tested, 0.46% active; AID 588473;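 active = activation of at least 50%, plus an integration ratio under a set limit after plate pattern correction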;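 note: plate controls were neutral control wells without compound for no effect and CRF at EC100 for full effect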
NTR1 agonist – agonists of human neurotensin receptor NTR1. NTR1-U2OS beta-arrestin-GFP spot imaging, agonist mode. activation, % at 20 µM. 330,000 tested, 0.17% active;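 active = activation at or above 40% of the spot to cytoplasm intensity ratio, with at least 20 cells analyzed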;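 note: 0% = DMSO without peptide and 100% = 100 nM NTR1 peptide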
Target sequence (P30989 whole entry, looked up): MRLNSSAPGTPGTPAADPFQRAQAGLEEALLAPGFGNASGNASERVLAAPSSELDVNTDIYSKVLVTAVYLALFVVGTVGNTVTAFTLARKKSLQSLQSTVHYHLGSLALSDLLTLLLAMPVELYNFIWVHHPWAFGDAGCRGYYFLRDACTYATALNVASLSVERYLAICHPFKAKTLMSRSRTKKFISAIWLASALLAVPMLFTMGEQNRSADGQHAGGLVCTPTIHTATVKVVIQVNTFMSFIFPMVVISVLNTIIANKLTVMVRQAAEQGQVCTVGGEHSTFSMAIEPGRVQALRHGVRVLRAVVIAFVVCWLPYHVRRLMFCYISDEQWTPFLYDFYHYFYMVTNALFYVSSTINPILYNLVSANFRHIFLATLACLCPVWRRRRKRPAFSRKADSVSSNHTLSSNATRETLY
V-ATPase pH – alters yeast V-ATPase proton transport | S. cerevisiae, pHLuorin cytosolic pH fluorescence | 350,000 tested, 0.37% active | AID 504577 | response, % at 10 µM; in the data active = response mostly above about 7.3%, no sharp cut-off; inactive = mostly below about 5.4%; note: actives read high
CRFBP-R2 block – blocks CRF-induced signaling of the CRF-BP/CRF-R2 complex; HEK293 CRF-R2/CRF-BP, CRF-induced calcium fluorescence; inhibition, % at 11.8 µM; 350,000 tested, 0.59% active; AID 588475;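 active = inhibition of the ligand-induced calcium signal above about 50% at the single tested concentration, limit read from the data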
* marks the source's active call; other numbers are inactive results. Most compounds without a hit are left out; they make up all but 1.5% or so of the library.

What do the screens show for `Oc1cccc2ccc(/C=C/c3ccccc3Br)nc12`?
CRFR2-BP ag: 3; NTR1 agonist: 21; V-ATPase pH: 4; CRFBP-R2 block: -2

What do the screens show for `CN1CCc2c(sc(NC(=O)c3ccc(S(=O)(=O)N4CCCCCC4)cc3)c2C(N)=O)C1`?
CRFR2-BP ag: 127*; NTR1 agonist: 1; V-ATPase pH: 1; CRFBP-R2 block: -146

Results for COc1ccc(C(=O)N(c2ccccc2)C2C=CS(=O)(=O)C2)cc1 (stereo unspecified) ?
CRFR2-BP ag: -1; NTR1 agonist: 2; V-ATPase pH: -1; CRFBP-R2 block: 52*

How did CC(CCc1ccccc1)NC(=O)COC(=O)c1cccnc1Cl (stereo unspecified) do in these assays?
CRFR2-BP ag: -6; NTR1 agonist: 0; V-ATPase pH: 8; CRFBP-R2 block: 8

Results for CC1CN(c2sc(S(C)(=O)=O)nc2S(=O)(=O)c2ccc(Cl)cc2)CC(C)O1 (stereo unspecified) ?
CRFR2-BP ag: -3; NTR1 agonist: 2; V-ATPase pH: 13*; CRFBP-R2 block: -9

What do the screens show for `COc1ccc2sc(-c3ccc(S(C)(=O)=O)cc3)c(C(=O)NCCc3c[nH]c4ccccc34)c2c1`?
CRFR2-BP ag: -1; NTR1 agonist: 0; V-ATPase pH: 5; CRFBP-R2 block: 63*

What do the screens show for `COc1ccc(-c2cc(C(=O)O)nc3ccc4ccccc4c23)cc1OC`?
CRFR2-BP ag: -1; NTR1 agonist: 0; V-ATPase pH: 3; CRFBP-R2 block: 58*

How did CCOc1ccc(/C=N/NC(=O)C(C)N(c2ccc(OC)cc2)S(C)(=O)=O)cc1OCC (stereo unspecified) do in these assays?
CRFR2-BP ag: 0; NTR1 agonist: 0; V-ATPase pH: -1; CRFBP-R2 block: 55*

Results for Clc1ccc(C#Cc2cccnc2)cc1 ?
CRFR2-BP ag: -1; NTR1 agonist: 0; V-ATPase pH: -2; CRFBP-R2 block: 2

Results for FC(F)(F)c1ccc(NCCc2ccccc2)nc1 ?
CRFR2-BP ag: -2; NTR1 agonist: 2; V-ATPase pH: 5; CRFBP-R2 block: 2

What do the screens show for `C#CCSc1nc2[nH]ncc2c(=O)[nH]1`?
CRFR2-BP ag: 1; NTR1 agonist: 2; CRFBP-R2 block: -11

Results for Cc1cc(C)cc(C(=O)Nc2cccnc2Cl)c1 ?
CRFR2-BP ag: 2; NTR1 agonist: 0; V-ATPase pH: -2; CRFBP-R2 block: 68*

Results for Cc1noc(C)c1CSCc1ccc(Cl)cc1 ?
CRFR2-BP ag: -3; NTR1 agonist: -2; V-ATPase pH: -3; CRFBP-R2 block: 76*

What do the screens show for `Cc1cc(C)cc(-n2c(C)cc(C(=S)N3CCOCC3)c2C)c1`?
CRFR2-BP ag: -2; NTR1 agonist: 0; V-ATPase pH: 3; CRFBP-R2 block: 57*

What do the screens show for `C#CCOCCOCCOCCNc1nc(N2CCN(C(=O)[C@H](CO)n3cc([C@@H](N)C(C)C)nn3)CC2)nc(N2CCN(C(=O)[C@H](CO)n3cc([C@@H](N)C(C)C)nn3)CC2)n1`?
CRFR2-BP ag: -2; V-ATPase pH: 6; CRFBP-R2 block: -6

Results for CC1CCN(S(=O)(=O)c2ccc3c(c2)NC(=O)CS3)CC1 ?
CRFR2-BP ag: 1; NTR1 agonist: 2; V-ATPase pH: 1; CRFBP-R2 block: 63*

What do the screens show for `N#C/C(=C\c1cccn1-c1ccccc1)C(=O)NC1CCCCC1`?
CRFR2-BP ag: -3; NTR1 agonist: 5; V-ATPase pH: 0; CRFBP-R2 block: 127*

Results for O=C(/C=C/c1ccc(Cl)cc1)c1ccc([N+](=O)[O-])o1 ?
CRFR2-BP ag: 5; NTR1 agonist: 22; V-ATPase pH: 12*; CRFBP-R2 block: -45

Results for Cc1cc(C(F)(F)F)n(-c2nc(C(=O)O)cs2)n1 ?
CRFR2-BP ag: -3; NTR1 agonist: 0; V-ATPase pH: 0; CRFBP-R2 block: 9

What do the screens show for `CSC[C@H]1CN(c2ccccc2)C(=O)[C@@H]1CC(=O)Nc1ccccc1`?
CRFR2-BP ag: 0; V-ATPase pH: 1; CRFBP-R2 block: -16

How did CN1CCN(S(=O)(=O)c2cccc(C(=O)Oc3ccc(Br)cc3F)c2)CC1 do in these assays?
CRFR2-BP ag: -1; NTR1 agonist: 0; V-ATPase pH: -3; CRFBP-R2 block: -14

Results for O=C(CCC(=O)c1cccs1)NCc1cccc(C(F)(F)F)c1 ?
CRFR2-BP ag: -5; NTR1 agonist: -1; V-ATPase pH: 4; CRFBP-R2 block: 5

What do the screens show for `Cc1oc(-c2cc3c(cc2Cl)OCO3)nc1CN1CCCC(C(=O)N2CCOCC2)C1` (stereo unspecified)?
CRFR2-BP ag: 2; NTR1 agonist: 0; V-ATPase pH: 16*; CRFBP-R2 block: -9

Results for O=C(CCNc1n[nH]c(=O)[nH]c1=O)N/N=C\c1cccc(OCc2ccccc2)c1 ?
CRFR2-BP ag: 5; NTR1 agonist: 1; V-ATPase pH: 1; CRFBP-R2 block: -10

Results for O=C1c2ccccc2C(=O)c2c(/C=C/N3CCCCC3)ccnc21 ?
CRFR2-BP ag: 1; V-ATPase pH: -14; CRFBP-R2 block: -8

Results for COc1ccc(OC)c(/C=C/c2ccc3cccc(O)c3n2)c1 ?
NTR1 agonist: 8; V-ATPase pH: -2

What do the screens show for `Cc1ccc(NC(=O)COc2ccccc2C=O)cc1Cl`?
CRFR2-BP ag: 1; NTR1 agonist: 2; V-ATPase pH: 4; CRFBP-R2 block: -16

What do the screens show for `CCC(C)C(=O)Nc1nnc(SCC(=O)NC(C)(C)C)s1` (stereo unspecified)?
CRFR2-BP ag: 0; NTR1 agonist: 1; V-ATPase pH: -2; CRFBP-R2 block: 67*

How did CCCCNc1nnc(CCn2nc(C)c(Br)c2C)s1 do in these assays?
CRFR2-BP ag: 1; NTR1 agonist: 2; V-ATPase pH: -1; CRFBP-R2 block: -30

What do the screens show for `COc1ccc(C)cc1NC(=O)c1ccccc1NS(=O)(=O)c1ccc(Cl)s1`?
CRFR2-BP ag: 40; NTR1 agonist: 13; V-ATPase pH: -1; CRFBP-R2 block: 65*

Results for COc1cccc(C(=O)COC(=O)CCC(=O)NC2CCCCC2)c1 ?
CRFR2-BP ag: 0; NTR1 agonist: -1; V-ATPase pH: 1; CRFBP-R2 block: 2

How did CSCCC(NC(=O)c1cccc(C)c1)C(=O)NNC(=O)c1cccs1 (stereo unspecified) do in these assays?
CRFR2-BP ag: 0; NTR1 agonist: 2; V-ATPase pH: 4; CRFBP-R2 block: 66*

Results for COc1ccc(OC)c(NC(=O)c2nc(S(=O)(=O)Cc3ccccc3)ncc2Cl)c1 ?
CRFR2-BP ag: -1; NTR1 agonist: 13; V-ATPase pH: 2; CRFBP-R2 block: 62*

Screens deposited in PubChem by several laboratories.
